# Reference: PubChem BioAssay AID1851 (National Center for Advancing Translational Sciences (NCATS), 2009)
# Screen size: about 16,000 compounds; about 2,600 (16%) were called active. Not shown: some 20% with an inconclusive outcome. These entries were drawn from the full list. Values without a mark were called inactive. Calls follow the shape of the dose curve; as a rule, active = well fitted curve in the direction sought with a large enough effect; inconclusive = small, poorly fitted or top-dose-only effect, or effect the other way; inactive = no such curve, though single readings can be large or run the other way.
# Target: Cytochrome P450 2D6 (Homo sapiens) (UniProt P10635)
# Sequence (P10635 whole entry, looked up): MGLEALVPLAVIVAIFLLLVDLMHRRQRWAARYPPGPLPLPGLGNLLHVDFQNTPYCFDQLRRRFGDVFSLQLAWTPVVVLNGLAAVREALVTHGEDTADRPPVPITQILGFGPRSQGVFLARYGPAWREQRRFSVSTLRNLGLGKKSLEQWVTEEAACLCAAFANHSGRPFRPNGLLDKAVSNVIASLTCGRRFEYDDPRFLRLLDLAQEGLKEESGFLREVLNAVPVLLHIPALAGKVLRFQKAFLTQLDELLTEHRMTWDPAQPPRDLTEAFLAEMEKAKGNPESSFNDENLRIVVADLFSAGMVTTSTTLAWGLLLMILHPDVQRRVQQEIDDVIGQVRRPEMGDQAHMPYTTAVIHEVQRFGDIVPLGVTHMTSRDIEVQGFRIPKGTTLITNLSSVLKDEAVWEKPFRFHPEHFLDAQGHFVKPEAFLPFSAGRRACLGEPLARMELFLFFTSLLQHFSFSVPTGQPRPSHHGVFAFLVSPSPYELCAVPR
# Assay: Cytochrome panel assay with activity outcomes
# Conditions: recombinant CYP, pro-luciferin dealkylation, luminescence, p450-cyp2d6; series mostly up to 57.1 µM
# % is scaled to controls: 0 for no effect and ±100 for the full control effect.
SMILES,AC50,"activity, negative = inhibition"
CC(O)(P(=O)(O)O)P(=O)(O)O,,7.89% [at 25.6 µM]
O=C1CCCC=C1[C@H](CCc1ccccc1)OC(=O)c1ccc(Br)cc1,,-4.24% [at 11.4 µM]
CCCCOc1ccc(C(=O)N/C(=C\c2cccc([N+](=O)[O-])c2)C(=O)OCCC)cc1,inactive,
CCCCN(CCCC)CCCOC(=O)c1ccc(N)cc1,6.31 nM (active),
Cc1ccccc1C(C(=O)NCc1ccccc1)N(Cc1ccco1)C(=O)c1ccccn1 (centres undefined),inactive,
COc1ccc(/C=C2/S/C(=N/N=C3\CC4CCC3(C)C4(C)C)NC2=O)cc1 (centres undefined),inactive,
O=C(O)c1cc(-c2ccc(-c3ccccc3)cc2)nc2cc3ccccc3cc12,,-10.7% [at 11.4 µM]
O=C(NCC1CCCO1)c1nn2c(c1Cl)NC(c1ccc(F)cc1)CC2C(F)(F)F (centres undefined),inactive,
CCC(C)n1c(NC(=O)c2ccccc2)c(C#N)c2nc3ccccc3nc21 (centres undefined),inactive,
Nc1ncnc2c1nc(-c1ccccc1)n2[C@H]1O[C@@H](CO)[C@@H](O)[C@H]1O,,11.6% [at 11.4 µM]
CCN(c1ccccc1)c1cc(NC)[n+](C)c(C)n1,3980 nM (active),
COc1ccccc1CN1CCC2(CC1)CCN(C(=O)c1cccn1C)CC2,3980 nM (active),
OCCSCc1cc(Cl)cc(Cl)c1O,,-5.19% [at 11.4 µM]
COc1ccc(Oc2ncc3ncc(=O)n(C4CC4)c3n2)cc1,inactive,
O=C(OC1CCN(c2ccc([N+](=O)[O-])cc2)CC1)c1ccccc1,inactive,
COCCn1c(=O)c(CCc2ccccc2)nc2cnc(OC)nc21,inactive,
COC(=O)c1ccccc1NC(=O)c1c(Br)cnn1C,inactive,
CCOC(=O)c1[nH]c2ccc(Cl)cc2c1-c1ccccc1,inactive,
CC(C)(C)C(=O)N1CCc2cc(-c3csc(N)n3)ccc21,inactive,
CCCc1cc2c(=O)c(-c3ccc4c(c3)OCCO4)coc2cc1OC(=O)c1ccco1,inactive,
Cc1nn(C(=O)c2ccco2)c(C)c1Sc1ccc(Br)cc1,inactive,
CCOC(=O)c1ccc(OC(=O)CCCCCN=C(N)N)cc1,316 nM (active),
CO[C@@H]1/C=C\CC(=O)N[C@@H](C)C(=O)OC[C@H](NS(=O)(=O)c2ccc(C)cc2)[C@H](C)/C=C\CC(=O)OC[C@H]1C,,-18.7% [at 11.4 µM]
O=C=Nc1ccc(Cc2ccc(N=C=O)cc2)cc1 (tested in a mixture with another compound),,6.78% [at 11.4 µM]
